For some assays here: Measured potencies and affinities stand elsewhere.
Columns and labels:
Set-up in all cases: scale not given: direction of the effect not stated beside the values
[1] = target: Protein translocase subunit SecA (Escherichia coli (strain K12)) (UniProt P10408); assay: Assay to Identify E. coli SecA ATPase Inhibitors; type: functional; details: 30 µM
[2] = target: T1, Ubiquitin-activating enzyme e1, putative (Leishmania donovani (strain BPK282A1)) (UniProt E9BSI1); assay: Leishmania donovani Ubiquitin Activating Enzyme (LdE1); type: functional; details: 30 µM
T1 sequence (whole entry): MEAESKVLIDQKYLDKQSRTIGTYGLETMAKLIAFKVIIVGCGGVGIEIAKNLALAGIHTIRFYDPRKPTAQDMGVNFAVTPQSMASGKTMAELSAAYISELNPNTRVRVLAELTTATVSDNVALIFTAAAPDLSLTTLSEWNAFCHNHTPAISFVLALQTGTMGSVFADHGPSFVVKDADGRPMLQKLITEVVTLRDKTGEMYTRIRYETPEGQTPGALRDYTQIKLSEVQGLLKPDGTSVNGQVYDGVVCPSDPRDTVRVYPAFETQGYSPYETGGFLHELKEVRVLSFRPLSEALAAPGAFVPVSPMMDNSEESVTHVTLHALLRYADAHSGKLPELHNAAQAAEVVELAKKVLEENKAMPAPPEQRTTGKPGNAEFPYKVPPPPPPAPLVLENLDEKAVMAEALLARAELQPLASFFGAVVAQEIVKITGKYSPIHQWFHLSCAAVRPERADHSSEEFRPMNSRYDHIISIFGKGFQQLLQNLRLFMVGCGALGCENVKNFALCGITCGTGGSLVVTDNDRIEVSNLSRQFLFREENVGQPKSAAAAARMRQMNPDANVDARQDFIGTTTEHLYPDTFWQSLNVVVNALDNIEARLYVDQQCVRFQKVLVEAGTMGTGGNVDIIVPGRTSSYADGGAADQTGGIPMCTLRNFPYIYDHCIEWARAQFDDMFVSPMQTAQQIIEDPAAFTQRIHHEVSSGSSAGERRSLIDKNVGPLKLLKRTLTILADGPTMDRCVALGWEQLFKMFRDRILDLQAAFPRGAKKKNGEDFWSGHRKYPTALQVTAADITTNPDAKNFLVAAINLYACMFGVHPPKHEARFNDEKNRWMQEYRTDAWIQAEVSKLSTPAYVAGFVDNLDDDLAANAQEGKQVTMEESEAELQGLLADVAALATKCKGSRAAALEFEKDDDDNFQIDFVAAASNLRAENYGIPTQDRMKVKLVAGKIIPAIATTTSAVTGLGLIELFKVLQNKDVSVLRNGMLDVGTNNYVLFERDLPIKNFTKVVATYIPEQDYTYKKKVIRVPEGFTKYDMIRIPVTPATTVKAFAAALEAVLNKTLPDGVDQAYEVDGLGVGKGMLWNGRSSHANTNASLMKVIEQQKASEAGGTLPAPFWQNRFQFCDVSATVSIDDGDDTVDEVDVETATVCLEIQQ

[3] = target: AMP-activated protein kinase, AMPK (Homo sapiens) (UniProt P54646+O43741+P54619+Q9UGJ0+Q9Y478+Q13131+Q9UGI9); assay: AMP-dependent Kinase enzyme assay. An in vitro enzyme assay that detects ADP turnover that is directly proportional to AMPK activity. This uses naive AMPK that is activated during the assay with MK-8722; type: functional; details: 30 µM
[4] = target: Sialic acid-binding Ig-like lectin 9 (Homo sapiens) (UniProt Q9Y336); assay: Hs-Siglec9 ALPHAscreen SOP 20170721; details: 10 µM
Trypanosoma cruzi = assay: Trypanosoma cruzi phosphomannomutase and mannose-1-phosphate guanylyltransferase assay; type: functional; details: 10 µM
[5] = target: T2, Arginase-2, mitochondrial (Homo sapiens) (UniProt P78540); assay: in vitro enzyme assay to detect the production of urea directly proportional to the activity of Arginase II; type: functional; details: 33.3 µM; further: in the data most compounds retested in dose-response had high values
T2 sequence (whole entry): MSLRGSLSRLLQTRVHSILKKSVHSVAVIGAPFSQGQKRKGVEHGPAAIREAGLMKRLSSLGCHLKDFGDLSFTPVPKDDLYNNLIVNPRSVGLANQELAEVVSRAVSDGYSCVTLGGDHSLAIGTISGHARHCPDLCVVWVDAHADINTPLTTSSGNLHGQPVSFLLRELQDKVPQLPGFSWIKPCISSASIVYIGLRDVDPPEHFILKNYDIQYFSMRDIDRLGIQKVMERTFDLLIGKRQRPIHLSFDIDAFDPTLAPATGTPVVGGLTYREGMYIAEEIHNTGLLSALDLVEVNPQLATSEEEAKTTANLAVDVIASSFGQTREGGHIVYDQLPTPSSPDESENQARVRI

[6] = target: T3, Proteasome subunit beta (Trypanosoma cruzi) (UniProt O96673); assay: Trypanosoma cruzi proteasome chymotrypsin-like activity (TcProtChymo) assay.; further: in the data most compounds retested in dose-response had high values; type: functional; details: 9.37 µM
T3 sequence (whole entry): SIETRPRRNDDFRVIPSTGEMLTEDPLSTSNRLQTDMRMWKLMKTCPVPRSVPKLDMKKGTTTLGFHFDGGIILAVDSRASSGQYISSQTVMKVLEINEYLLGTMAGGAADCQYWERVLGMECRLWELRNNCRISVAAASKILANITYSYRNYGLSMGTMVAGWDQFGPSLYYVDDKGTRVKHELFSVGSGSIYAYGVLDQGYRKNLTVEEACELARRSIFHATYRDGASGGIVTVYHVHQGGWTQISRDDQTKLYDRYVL

Homo sapiens = species on record: Homo sapiens; assay: To identify inhibition of the IFN signalling (Jak-Stat) pathway via expression of an eGFP reporter gene under the control of an IFN-stimulated response element (ISRE) containing MxA promoter.; type: functional; details: 30 µM
[7] = target: T4, Tyrosyl-tRNA synthetase, putative (Trypanosoma cruzi (strain CL Brener)) (UniProt Q4DSP6); assay: Trypanosoma cruzi tyrosyl tRNA synthetase (TcYRS) _High Tyrosine SOP; type: functional; details: 30 µM; further: in the data most compounds retested in dose-response had high values
T4 sequence (whole entry): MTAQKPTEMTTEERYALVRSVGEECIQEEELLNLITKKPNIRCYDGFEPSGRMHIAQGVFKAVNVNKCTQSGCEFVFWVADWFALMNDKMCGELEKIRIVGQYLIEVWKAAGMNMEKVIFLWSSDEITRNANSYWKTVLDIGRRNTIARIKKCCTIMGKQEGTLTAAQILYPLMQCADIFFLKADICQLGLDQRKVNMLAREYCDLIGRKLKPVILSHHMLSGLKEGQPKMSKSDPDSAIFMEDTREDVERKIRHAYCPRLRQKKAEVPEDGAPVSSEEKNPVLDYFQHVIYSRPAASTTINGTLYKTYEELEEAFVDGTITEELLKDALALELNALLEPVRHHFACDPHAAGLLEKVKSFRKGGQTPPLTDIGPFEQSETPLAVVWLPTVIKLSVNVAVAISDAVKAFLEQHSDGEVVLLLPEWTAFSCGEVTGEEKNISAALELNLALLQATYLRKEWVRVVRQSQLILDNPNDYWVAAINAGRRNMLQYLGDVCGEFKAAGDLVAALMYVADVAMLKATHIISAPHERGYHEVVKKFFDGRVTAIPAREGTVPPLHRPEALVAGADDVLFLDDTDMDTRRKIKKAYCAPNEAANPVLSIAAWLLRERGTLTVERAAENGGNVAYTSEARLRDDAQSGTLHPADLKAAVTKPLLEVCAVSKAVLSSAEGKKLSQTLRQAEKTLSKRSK

[8] = target: T4, Tyrosyl-tRNA synthetase, putative (Trypanosoma cruzi (strain CL Brener)); assay: Trypanosoma cruzi tyrosyl tRNA synthetase (TcYRS) SOP; type: functional; details: 30 µM
[9] = target: Chromo domain-containing protein 1 (Saccharomyces cerevisiae (strain ATCC 204508 / S288c) (Baker's yeast)) (UniProt P32657); assay: ScCHD-1 Enzyme Inhibition Assay; type: functional; details: 30 µM; further: in the data most compounds retested in dose-response had high values
Chromo domain-containing protein 1 (Saccharomyces cerevisiae (strain ATCC 204508 / S288c) (Baker's yeast)), sequence (P32657 whole entry, the tested form may be a part): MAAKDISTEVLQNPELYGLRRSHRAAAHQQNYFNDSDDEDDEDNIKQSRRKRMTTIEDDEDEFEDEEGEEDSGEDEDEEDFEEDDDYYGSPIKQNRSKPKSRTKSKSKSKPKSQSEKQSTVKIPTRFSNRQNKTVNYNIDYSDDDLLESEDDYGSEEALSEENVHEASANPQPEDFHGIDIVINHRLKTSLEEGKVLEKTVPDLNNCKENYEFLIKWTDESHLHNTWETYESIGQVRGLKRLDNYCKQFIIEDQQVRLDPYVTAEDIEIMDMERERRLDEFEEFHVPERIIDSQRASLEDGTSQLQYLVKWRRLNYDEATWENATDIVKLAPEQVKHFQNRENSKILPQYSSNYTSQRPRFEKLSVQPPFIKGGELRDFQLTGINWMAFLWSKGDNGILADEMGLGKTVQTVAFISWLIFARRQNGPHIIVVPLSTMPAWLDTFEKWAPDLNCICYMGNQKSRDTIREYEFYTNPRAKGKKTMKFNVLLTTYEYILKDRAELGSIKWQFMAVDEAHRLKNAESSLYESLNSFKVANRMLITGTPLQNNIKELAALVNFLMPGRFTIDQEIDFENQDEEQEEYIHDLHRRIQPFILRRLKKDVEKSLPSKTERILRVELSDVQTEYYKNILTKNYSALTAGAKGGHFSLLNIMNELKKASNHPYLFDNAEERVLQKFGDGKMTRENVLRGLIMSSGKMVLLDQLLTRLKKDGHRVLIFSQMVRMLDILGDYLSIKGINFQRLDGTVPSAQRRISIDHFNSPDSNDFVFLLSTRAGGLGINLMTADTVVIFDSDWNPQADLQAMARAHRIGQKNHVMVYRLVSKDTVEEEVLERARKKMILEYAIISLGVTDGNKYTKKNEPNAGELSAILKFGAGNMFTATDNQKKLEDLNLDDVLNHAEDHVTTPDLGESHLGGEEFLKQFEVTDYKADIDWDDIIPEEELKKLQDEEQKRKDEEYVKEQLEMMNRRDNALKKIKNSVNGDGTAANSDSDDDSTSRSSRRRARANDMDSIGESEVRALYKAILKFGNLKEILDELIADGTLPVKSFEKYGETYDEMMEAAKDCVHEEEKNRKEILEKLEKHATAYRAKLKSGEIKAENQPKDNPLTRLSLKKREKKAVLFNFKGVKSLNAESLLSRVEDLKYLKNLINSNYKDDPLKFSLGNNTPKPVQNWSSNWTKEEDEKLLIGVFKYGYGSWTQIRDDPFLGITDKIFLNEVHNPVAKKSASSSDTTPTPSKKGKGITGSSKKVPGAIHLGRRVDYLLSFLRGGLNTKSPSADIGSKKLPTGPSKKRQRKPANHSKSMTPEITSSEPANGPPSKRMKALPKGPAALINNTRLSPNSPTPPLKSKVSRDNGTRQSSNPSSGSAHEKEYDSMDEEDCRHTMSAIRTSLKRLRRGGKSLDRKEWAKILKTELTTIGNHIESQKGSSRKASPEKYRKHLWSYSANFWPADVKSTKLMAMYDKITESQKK

Sialic acid-binding Ig-like lectin 9 (Homo sapiens), sequence (Q9Y336 whole entry): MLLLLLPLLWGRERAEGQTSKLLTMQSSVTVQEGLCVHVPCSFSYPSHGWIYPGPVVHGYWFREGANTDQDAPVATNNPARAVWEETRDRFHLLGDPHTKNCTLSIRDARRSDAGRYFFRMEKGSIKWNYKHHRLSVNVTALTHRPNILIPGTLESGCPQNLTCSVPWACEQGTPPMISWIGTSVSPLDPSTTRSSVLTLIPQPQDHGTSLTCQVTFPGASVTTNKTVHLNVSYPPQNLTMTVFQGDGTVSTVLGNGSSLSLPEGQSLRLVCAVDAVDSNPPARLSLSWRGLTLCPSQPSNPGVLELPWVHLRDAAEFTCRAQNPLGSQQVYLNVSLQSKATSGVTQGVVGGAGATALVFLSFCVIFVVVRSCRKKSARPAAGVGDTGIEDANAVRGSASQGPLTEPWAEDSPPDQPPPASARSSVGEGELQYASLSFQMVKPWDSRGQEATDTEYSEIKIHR
Protein translocase subunit SecA (Escherichia coli (strain K12)), sequence (P10408 whole entry): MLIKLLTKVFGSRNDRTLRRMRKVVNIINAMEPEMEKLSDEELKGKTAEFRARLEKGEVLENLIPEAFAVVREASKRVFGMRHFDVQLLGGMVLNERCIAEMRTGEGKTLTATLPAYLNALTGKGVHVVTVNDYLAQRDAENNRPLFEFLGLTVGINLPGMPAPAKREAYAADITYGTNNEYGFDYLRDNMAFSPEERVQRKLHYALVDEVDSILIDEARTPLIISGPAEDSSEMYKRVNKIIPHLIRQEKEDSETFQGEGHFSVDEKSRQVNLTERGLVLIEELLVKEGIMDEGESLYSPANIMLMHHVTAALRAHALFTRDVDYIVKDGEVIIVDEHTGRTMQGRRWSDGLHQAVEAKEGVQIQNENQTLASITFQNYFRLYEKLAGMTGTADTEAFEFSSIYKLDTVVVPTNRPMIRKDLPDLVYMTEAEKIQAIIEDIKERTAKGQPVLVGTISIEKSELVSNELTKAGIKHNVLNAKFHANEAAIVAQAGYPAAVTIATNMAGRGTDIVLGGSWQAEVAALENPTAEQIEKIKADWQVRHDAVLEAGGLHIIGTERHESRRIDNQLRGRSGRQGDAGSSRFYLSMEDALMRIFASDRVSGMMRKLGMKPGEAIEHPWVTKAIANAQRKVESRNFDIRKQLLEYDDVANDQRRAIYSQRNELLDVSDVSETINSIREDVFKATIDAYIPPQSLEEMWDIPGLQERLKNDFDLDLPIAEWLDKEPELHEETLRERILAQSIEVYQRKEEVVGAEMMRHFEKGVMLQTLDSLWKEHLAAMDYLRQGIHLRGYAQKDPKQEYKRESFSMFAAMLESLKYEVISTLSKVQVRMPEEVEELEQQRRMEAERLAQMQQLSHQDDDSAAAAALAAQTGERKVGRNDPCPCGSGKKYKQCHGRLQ

`CC1CCc2nc(O)c(C(=O)NCCN(C)C)cc2C1` (stereo not given) gave a Percent Effect [1] of -6.34%, a Percent Effect [2] of 4% and a Percent Effect [3] of -0.0231%. The Percent Effect [4] was 6.09%, the Percent Effect (Trypanosoma cruzi) was 1.38% and the Percent Effect [5] was -6.51%. It also gave a Percent Effect [6] of 14.8%, a Percent Effect (Homo sapiens) of -2.83% and a Percent Effect [7] of 1.06%. It also gave a Percent Effect [8] of 2.56% and a Percent Effect [9] of -5.39%.

With `CNC(=O)[C@@]12CCCN(c3ncccn3)[C@@H]1CN(C(=O)NC(C)C)C2` the Percent Effect [1] was -0.175%, the Percent Effect [2] was 20.8% and the Percent Effect [3] was 3.44%. The Percent Effect [4] was -13.2%, the Percent Effect (Trypanosoma cruzi) was -0.296% and the Percent Effect [5] was 1.94%. It also gave a Percent Effect [6] of 16.5%, a Percent Effect (Homo sapiens) of 12.8% and a Percent Effect [7] of -6.35%. The Percent Effect [8] was 14.1% and the Percent Effect [9] was -12.4%.

For `Nc1cc2c(nn1)CCN(C(=O)c1cccc3c1OCCO3)C2`, the Percent Effect [1] was 0.377%, the Percent Effect [2] was 2.6% and the Percent Effect [3] was -2.26%. For the same compound, the Percent Effect [4] was 6.77%, the Percent Effect (Trypanosoma cruzi) was 8.24% and the Percent Effect [5] was 0.356%. It also gave a Percent Effect [6] of 4.05%, a Percent Effect (Homo sapiens) of 10.7% and a Percent Effect [7] of 5.83%. It also gave a Percent Effect [8] of 12.2% and a Percent Effect [9] of -10.5%.

`O=C(c1ccc(Cl)cc1)N1CCCn2nnc(Cn3cccn3)c2C1` showed a Percent Effect [1] of -2.51%, a Percent Effect [2] of 16.2% and a Percent Effect [3] of 3.45%. It also gave a Percent Effect [4] of 15.3%, a Percent Effect (Trypanosoma cruzi) of 4.2% and a Percent Effect [5] of 8.19%. It also gave a Percent Effect [6] of 16.6%, a Percent Effect (Homo sapiens) of 8.78% and a Percent Effect [7] of 5.38%. It also gave a Percent Effect [8] of 16.1% and a Percent Effect [9] of -7.62%.

`O=C(c1cc(F)ccc1F)C1CCN(C(=O)c2ccccn2)CC1` showed a Percent Effect [1] of -3.32%, a Percent Effect [2] of 13% and a Percent Effect [3] of 3.21%. It also gave a Percent Effect [4] of -2.77%, a Percent Effect (Trypanosoma cruzi) of 1.27% and a Percent Effect [5] of 3.58%. The Percent Effect [6] was 17.1%, the Percent Effect (Homo sapiens) was 21.7% and the Percent Effect [7] was 7.62%. It also gave a Percent Effect [8] of 23.5% and a Percent Effect [9] of -13.2%.

`CN(Cc1nc(N)c2ccccc2n1)C1CCCN(c2cccnn2)C1` (stereo not given) was tested, and the Percent Effect [1] was -4.12%, the Percent Effect [2] was -5.2% and the Percent Effect [3] was -10.2%. For the same compound, the Percent Effect [4] was 5.86%, the Percent Effect (Trypanosoma cruzi) was 7.49% and the Percent Effect [5] was -1.07%. The Percent Effect [6] was 13.3%, the Percent Effect (Homo sapiens) was -0.131% and the Percent Effect [7] was 9.71%. It also gave a Percent Effect [8] of 14.6% and a Percent Effect [9] of -9.67%.

`CN(Cc1cscn1)C1CCCN(Cc2noc(C3CC3)n2)C1` (stereo not given) showed a Percent Effect [1] of -0.734%, a Percent Effect [2] of 23.7% and a Percent Effect [3] of -5.57%. It also gave a Percent Effect [4] of -10.6%, a Percent Effect (Trypanosoma cruzi) of 2.33% and a Percent Effect [5] of 0.36%. It also gave a Percent Effect [6] of 12.9%, a Percent Effect (Homo sapiens) of 0.628% and a Percent Effect [7] of 7.39%. It also gave a Percent Effect [8] of 28.4% and a Percent Effect [9] of -12.5%.

Compound `Cc1nc(CN2CCCC2c2c(C)nn(C)c2Cl)no1` (stereo not given) has a Percent Effect [1] of -2.73%, a Percent Effect [2] of 5.26% and a Percent Effect [3] of -8.02%. For the same compound, the Percent Effect [4] was -3%, the Percent Effect (Trypanosoma cruzi) was -2.33% and the Percent Effect [5] was -3.24%. For the same compound, the Percent Effect [6] was -9.22%, the Percent Effect (Homo sapiens) was -11.3% and the Percent Effect [7] was 3.45%. The Percent Effect [8] was -1.24% and the Percent Effect [9] was 6.8%.

For `Cc1ccc(CN2CCCC3(CCN(S(C)(=O)=O)C3)C2)o1` (stereo not given), the Percent Effect [1] was -3.67%, the Percent Effect [2] was 8% and the Percent Effect [3] was 11.7%. The Percent Effect [4] was 5.08%, the Percent Effect (Trypanosoma cruzi) was -1.97% and the Percent Effect [5] was -4.43%. For the same compound, the Percent Effect [6] was 3.96%, the Percent Effect (Homo sapiens) was 15.2% and the Percent Effect [7] was 6.38%. For the same compound, the Percent Effect [8] was 14.1% and the Percent Effect [9] was -3.22%.

Work on `Cc1ccc(CC(=O)N2CCCC(c3nc(C)cs3)C2)cn1` (stereo not given) yielded a Percent Effect [1] of -5.58%, a Percent Effect [2] of -2.7% and a Percent Effect [3] of -3.92%. The Percent Effect [4] was 13.4%, the Percent Effect (Trypanosoma cruzi) was -0.0929% and the Percent Effect [5] was -0.554%. For the same compound, the Percent Effect [6] was 0.539%, the Percent Effect (Homo sapiens) was -13.1% and the Percent Effect [7] was 0.99%. The Percent Effect [8] was -6.1% and the Percent Effect [9] was 7.44%.

From ChEMBL document CHEMBL3988442, “University of Dundee, Small-Polar-MMV Screening Library” (2021)
